Records with an inconclusive call do not appear. The source made the active and inactive calls. Unless noted, calls follow the shape of the dose curve; as a rule, active = well fitted curve in either direction with a large enough effect (not every such curve was filed as active); inconclusive = small, poorly fitted or top-dose-only effect, or another doubt; inactive = flat fitted curve, though single readings scatter.
Legend:
[1] = target: Lysosomal acid glucosylceramidase (Homo sapiens) (UniProt P04062); experiment: Glucocerebrosidase-p2 (AID 348; in the data active = potency below about 10 µM; also: potency is read from the fitted curve at half-maximal effect); conditions: purified GBA, blue fluorogenic substrate, 40 min
Lysosomal acid glucosylceramidase (Homo sapiens), sequence (P04062 whole entry, looked up): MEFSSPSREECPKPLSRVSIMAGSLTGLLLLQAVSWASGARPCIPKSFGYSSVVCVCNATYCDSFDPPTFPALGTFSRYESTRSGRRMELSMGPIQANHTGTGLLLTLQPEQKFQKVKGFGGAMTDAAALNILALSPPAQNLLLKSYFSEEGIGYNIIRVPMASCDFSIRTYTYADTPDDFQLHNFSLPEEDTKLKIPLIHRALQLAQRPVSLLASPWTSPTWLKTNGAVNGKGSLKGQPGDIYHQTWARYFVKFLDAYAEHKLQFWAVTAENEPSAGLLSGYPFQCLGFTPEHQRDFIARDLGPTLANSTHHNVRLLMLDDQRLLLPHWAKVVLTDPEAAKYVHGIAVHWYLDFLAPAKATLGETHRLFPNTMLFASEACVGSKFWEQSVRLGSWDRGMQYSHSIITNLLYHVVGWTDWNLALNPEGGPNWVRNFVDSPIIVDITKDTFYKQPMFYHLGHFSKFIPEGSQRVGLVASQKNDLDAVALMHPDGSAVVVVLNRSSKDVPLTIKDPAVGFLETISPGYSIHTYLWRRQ
Outline: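 Normal human glucocerebrosidase (0.2 nM) with blue fluorogenic substrate (80 uM final) in citrate/phosphate pH 5.9 with 10mM sodium taurocholate, 0.01% tween-20; 40 min RT, NaOH/glycine stop; fluorescence Ex 365/Em 440; AC50 from a titration from 0.6 nM upwards.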

[2] = AP1 Signaling Pathway (AID 357); conditions: ME-180 AP-1-bla reporter, EGF-induced, beta-lactamase ratio, 5 h; at 7.69 µM (top of the series) unless noted;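 also: ME-180 reporter cells stimulated with EGF at its EC50 level; % is scaled to controls: 0 for no effect and ±100 for the full control effect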
Outline: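 Beta-lactamase reporter under AP-1 response element, ME-180 background. Stimulus: EC50 EGF. Compound exposure 5 h, 37 °C. Detection: CCF4, 2.5 h RT, 460/530 nm. Values: AC50 from titration.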

[3] = NFAT Signaling Pathway (AID 444); conditions: Jurkat NFAT-bla M1, carbachol, beta-lactamase ratio, 5 h; at 7.69 µM (top of the series) unless noted;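 also: carbachol stimulus at about its EC50 of 1 µM final; % is scaled to controls: 0 for no effect and ±100 for the full control effect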
Outline: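 Read-out: CCF4 FRET ratio (460 nm/530 nm) after 1 h RT dye loading, used for %activity and AC50 from titration series. Cells: Jurkat NFAT-β-lactamase/M1 line, treated with compound plus 1 uM carbachol for 5 h, 37 °C.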

[4] = Stat Signaling Pathway (AID 446); conditions: ME-180 SIE beta-lactamase reporter, IL-6 stimulated, 5 h; at 7.69 µM (top of the series) unless noted;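 also: ME-180 cervical cancer cells given 40 pM IL-6 alongside compound; SIE-controlled beta-lactamase reporter measured as 460/530 nm FRET emission ratio; % is scaled to controls: 0 for no effect and ±100 for the full control effect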
Outline: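 FRET read-out (405 nm excitation, 460/530 nm emission) of a beta-lactamase reporter under a STAT-inducible element in ME-180 cervical carcinoma cells. Cells with compound receive 40 pM IL-6 for 5 h. Values are normalised to AC90 stimulation and AC90 JAK-inhibitor controls.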

[5] = target: Glucocorticoid receptor (Homo sapiens) (UniProt P04150); experiment: GR-EFC Redistribution (AID 451; calls by dose curve; also: potency is read from the fitted curve at half-maximal effect); conditions: CHO-K1 GR-EFC translocation, beta-gal luminescence, 2 h
Glucocorticoid receptor (Homo sapiens), sequence (P04150 whole entry, looked up, the tested form may be a part): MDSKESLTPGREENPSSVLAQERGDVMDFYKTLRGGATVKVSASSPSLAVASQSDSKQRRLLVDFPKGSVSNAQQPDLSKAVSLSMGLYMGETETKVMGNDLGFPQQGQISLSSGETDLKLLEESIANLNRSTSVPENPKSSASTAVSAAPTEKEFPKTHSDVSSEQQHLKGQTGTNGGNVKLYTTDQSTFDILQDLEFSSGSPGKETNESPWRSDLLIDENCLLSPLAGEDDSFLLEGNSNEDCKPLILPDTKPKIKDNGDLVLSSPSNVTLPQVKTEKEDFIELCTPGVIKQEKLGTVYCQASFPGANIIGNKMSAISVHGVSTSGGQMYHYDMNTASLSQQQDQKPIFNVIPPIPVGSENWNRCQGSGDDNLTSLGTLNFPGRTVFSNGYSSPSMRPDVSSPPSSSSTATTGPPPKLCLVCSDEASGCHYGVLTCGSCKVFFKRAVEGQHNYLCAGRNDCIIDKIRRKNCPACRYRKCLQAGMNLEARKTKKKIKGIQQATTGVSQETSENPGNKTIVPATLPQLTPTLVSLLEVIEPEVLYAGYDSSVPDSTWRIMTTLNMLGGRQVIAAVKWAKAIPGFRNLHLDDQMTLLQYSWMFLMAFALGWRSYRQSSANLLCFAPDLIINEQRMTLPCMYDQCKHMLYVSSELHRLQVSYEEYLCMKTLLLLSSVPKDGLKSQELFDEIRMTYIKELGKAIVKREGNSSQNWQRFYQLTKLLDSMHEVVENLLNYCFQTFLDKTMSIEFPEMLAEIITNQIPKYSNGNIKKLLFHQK
Outline: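 Translocation of GR-ED fusion to nuclear EA restores b-gal, read by luminescence after 1 h room-temperature detection. Engineered CHO-K1 biosensor cells, 1,000/well, exposed 2 h at 37 C to titrations up to 46 uM final.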

[6] = target: Mitogen-activated protein kinase 10 (Mus musculus) (UniProt Q61831); experiment: JNK3 AlphaScreen Assay (AID 530); conditions: JNK3 lysate, c-Jun phosphorylation; series mostly up to 57.1 µM;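 also: kinase came from lysate of stimulated human HepG2 cells; signal reports phosphorylation of biotinylated GST-cJun 1-79 at Ser73 with 10 µM ATP; % is scaled to controls: 0 for no effect and ±100 for the full control effect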
Outline: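 Kinase buffer: 20 mM Tris-HCl pH 7.6, 10 mM MgCl2, 1 mM DTT, 0.1 mM Na3VO4, 0.01% Tween-20; ATP 10 uM. Substrate biotin-GST-cJun(1-79), enzyme from activated HepG2 lysates. Detection by Ser73 phospho-antibody AlphaScreen.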

[7] = target: 3',5'-cyclic-AMP phosphodiesterase 4B (Homo sapiens) (UniProt Q07343); experiment: qHTS Assay for Inhibitors of PDE-IV (AID 607; active = well fitted activation curve with a large enough effect in the main read-out, with a control signal flat, not every such curve was filed as active; also: % of control where 0% means no effect); conditions: HEK293 ACTOne CNG channel cells, membrane potential fluorescence; series mostly up to 22.9 µM
3',5'-cyclic-AMP phosphodiesterase 4B (Homo sapiens), sequence (Q07343 whole entry, looked up): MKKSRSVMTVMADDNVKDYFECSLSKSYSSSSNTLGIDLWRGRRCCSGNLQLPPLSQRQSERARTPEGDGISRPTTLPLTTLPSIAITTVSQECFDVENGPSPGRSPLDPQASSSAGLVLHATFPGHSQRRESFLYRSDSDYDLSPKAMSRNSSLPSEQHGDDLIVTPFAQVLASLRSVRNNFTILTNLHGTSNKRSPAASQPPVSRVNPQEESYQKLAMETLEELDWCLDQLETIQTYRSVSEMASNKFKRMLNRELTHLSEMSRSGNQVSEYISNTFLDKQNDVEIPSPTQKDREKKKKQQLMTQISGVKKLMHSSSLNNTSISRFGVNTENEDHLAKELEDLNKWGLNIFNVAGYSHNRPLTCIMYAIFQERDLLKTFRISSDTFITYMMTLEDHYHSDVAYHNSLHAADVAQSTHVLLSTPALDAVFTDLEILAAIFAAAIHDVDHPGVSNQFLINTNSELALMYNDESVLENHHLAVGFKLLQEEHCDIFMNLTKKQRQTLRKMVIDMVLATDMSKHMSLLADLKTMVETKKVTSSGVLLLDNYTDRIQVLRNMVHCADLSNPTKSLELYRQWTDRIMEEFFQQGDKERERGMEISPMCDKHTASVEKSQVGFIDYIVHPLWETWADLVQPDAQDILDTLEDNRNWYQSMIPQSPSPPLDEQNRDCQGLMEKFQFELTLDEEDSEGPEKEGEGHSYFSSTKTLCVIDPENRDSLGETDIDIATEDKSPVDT
Outline: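 Cell-based read-out of cAMP via a modified cyclic nucleotide-gated channel and membrane potential dye (535/590 nm) in HEK293 cells expressing PDE4 endogenously. Compounds tested up to 22.9 uM final; 100 uM RO 20-1724 reference.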

[8] = target: Cytochrome P450 3A4 (Homo sapiens) (UniProt P08684); experiment: qHTS Assay for Activators of Cytochrome P450 3A4 (AID 885; active = well fitted curve in the direction sought with a large enough effect; an effect the other way counts as inactive or inconclusive; also: nearly all actives have a fitted effect of over 65% in size; also: potency is read from the fitted curve at half-maximal effect); conditions: recombinant CYP3A4, Luciferin-PPXE luminescence, 60 min; series mostly up to 57.1 µM
Cytochrome P450 3A4 (Homo sapiens), sequence (P08684 whole entry, looked up): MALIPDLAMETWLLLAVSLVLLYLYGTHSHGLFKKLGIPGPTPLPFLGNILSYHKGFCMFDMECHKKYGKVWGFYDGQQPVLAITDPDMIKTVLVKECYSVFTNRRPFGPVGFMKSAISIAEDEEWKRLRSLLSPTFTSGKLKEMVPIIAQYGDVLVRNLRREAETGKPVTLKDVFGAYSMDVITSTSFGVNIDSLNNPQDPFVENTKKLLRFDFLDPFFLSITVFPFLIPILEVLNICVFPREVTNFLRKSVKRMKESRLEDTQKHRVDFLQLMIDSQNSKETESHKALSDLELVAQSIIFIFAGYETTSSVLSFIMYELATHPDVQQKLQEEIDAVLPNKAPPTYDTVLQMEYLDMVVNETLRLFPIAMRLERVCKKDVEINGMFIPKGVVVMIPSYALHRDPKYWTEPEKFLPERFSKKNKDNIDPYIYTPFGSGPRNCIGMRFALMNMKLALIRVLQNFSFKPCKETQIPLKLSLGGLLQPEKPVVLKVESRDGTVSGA
Outline: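 Luminescent readout of luciferin formed from 25 uM Luciferin-PPXE (KM level) by 20 nM CYP3A4 in 200 mM KPO4, with 60 min NADPH-driven reaction at room temperature after 10 min compound exposure. Ketoconazole (57 uM) defined 100% inhibition.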

[9] = qHTS Assay for Lipid Storage Modulators (AID 1519; calls by dose curve); conditions: Drosophila S3 cells, BODIPY lipid droplet/cell ratio, laser cytometry, cells loaded with oleic acid; for activity change, negative = inhibition: at 57.5 µM (top of the series)
Outline: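 Cells seeded at 5,000 per well were treated with compounds over a concentration series and loaded with oleic acid (400 uM, as added). Lipid droplet fluorescence (488 nm excitation, 500-530 nm channel) was read by laser-scanning cytometry and normalized to 20 uM Triacsin C.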

[10] = Primary qHTS for small molecule stabilizers of the endoplasmic reticulum resident proteome: Secreted ER Calcium Modulated Protein (SERCaMP) assay (AID 1508630; active = well fitted curve in the direction sought with a large enough effect; an effect the other way counts as inactive or inconclusive; also: % is scaled to controls: 0 for no effect and ±100 for the full control effect); conditions: SH-SY5Y GLuc-SERCaMP (Gaussia luciferase released on ER calcium loss) secretion, thapsigargin, luminescence; series mostly up to 38.4 µM
Outline: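 The SH-SY5Y reporter protocol was run at 3 concentrations up to 38.3 uM (primary) or 11 concentrations (follow-up): 16 h compound, 100 nM thapsigargin for 4 h, then extracellular luciferase luminescence.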

[11] = target: Cytochrome P450 3A4 (Homo sapiens) (UniProt P08684); experiment: qHTS Assay for Inhibitors and Substrates of Cytochrome P450 3A4 (AID 884; active = well fitted curve in the direction sought with a large enough effect; an effect the other way counts as inactive or inconclusive; also: % is scaled to controls: 0 for no effect and ±100 for the full control effect; nearly all actives have a fitted effect of over 50% in size); conditions: recombinant CYP3A4, Luciferin-PPXE luminescence; series mostly up to 57.1 µM
Outline: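 Luminescent readout of luciferin produced by CYP3A4 (20 nM) dealkylation of Luciferin-PPXE, 25 uM (its KM). NADPH-driven reaction ran 60 min at RT after 10 min compound preincubation; data scaled to 57 uM ketoconazole as 100% inhibition.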

[12] = qHTS Assay for Identification of Small Molecule Agonists for Hypoxia Response Element Signaling Pathway (AID 914; active = well fitted activation curve with a large enough effect in the signal ratio, with a control signal flat, not every such curve was filed as active; the % refers to the signal ratio; also: % of control where 0% means no effect); conditions: ME-180 (cervical carcinoma) HRE-bla reporter, beta-lactamase ratio, CoCl2, 17 h; activation: stronger effect = higher value
Outline: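 In Opti-MEM containing 0.5% dialyzed FBS and 10 mM HEPES, ME-180 HRE-bla cells received a compound titration and EC50 CoCl2. They were incubated 17 hours, then CCF4-loaded 2.5 hours at room temperature before ratio reading.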

[13] = target: Glucocorticoid receptor (Homo sapiens) (UniProt P04150); experiment: GR-GFP Redistribution (AID 450;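 active = compounds whose dose series gives a full or clear partial fitted curve of increased nuclear translocation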; also: potency is read from the fitted curve at half-maximal effect); conditions: U2OS GR-GFP nuclear translocation, laser cytometry, 2 h
[14] = Confirmation and Secondary Assay for Modulators of Hemoglobin Beta Chain Splicing at IVS2 654 locus (AID 910; active = well fitted curve in the direction sought with a large enough effect; an effect the other way counts as inactive or inconclusive;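 also: HeLa cells stably carrying EGFP split by mutant beta-globin IVS2-654 intron; per-well total GFP intensity by laser scanning cytometry after 2-day treatment; % of control where 0% means no effect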); conditions: HeLa EGFP-654 splicing reporter, GFP fluorescence, 48 h; series mostly up to 38.3 µM
Outline: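 Readout: per-well total peak green fluorescence (488 nm ex, 500–520 nm em) from objects 5–250 µm, reflecting correct splicing of an EGFP-654 reporter. Compounds were applied for 2 days at 37 °C to overnight-plated HeLa EGFP-654 cells; controls were DMSO and 500 nM IVS2-654 PNA.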

[15] = Confirmation and Secondary Assay for Modulators of Hemoglobin Beta Chain Splicing at IVS2 705 locus (AID 930; active = well fitted curve in the direction sought with a large enough effect; an effect the other way counts as inactive or inconclusive;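 also: HeLa cells stably expressing the EGFP-705 splicing reporter; GFP fluorescence per well restored by corrected splicing of the IVS2-705 intron in EGFP; % of control where 0% means no effect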); conditions: HeLa EGFP-705 splicing reporter, GFP fluorescence, 48 h; series mostly up to 38.3 µM
Outline: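 Per-well GFP, captured at 1 x 8 µm resolution with 488 nm excitation, served as the read-out for HeLa EGFP-705 cells incubated 2 days with test compound versus DMSO.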

[16] = target: Ubiquitin carboxyl-terminal hydrolase 1 (Homo sapiens) (UniProt O94782); experiment: Inhibitors of USP1/UAF1: Pilot qHTS (AID 504865; active = well fitted curve in the direction sought with a large enough effect; an effect the other way counts as inactive or inconclusive;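 also: rhodamine fluorescence freed from ubiquitin-rhodamine substrate followed over time; top concentration of the series differs between compounds; % is scaled to controls: 0 for no effect and ±100 for the full control effect; nearly all actives have a fitted effect of over 35% in size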); conditions: purified USP1/UAF1, Ub-rhodamine cleavage fluorescence; series mostly up to 54.9 µM
Ubiquitin carboxyl-terminal hydrolase 1 (Homo sapiens), sequence (O94782 whole entry, looked up): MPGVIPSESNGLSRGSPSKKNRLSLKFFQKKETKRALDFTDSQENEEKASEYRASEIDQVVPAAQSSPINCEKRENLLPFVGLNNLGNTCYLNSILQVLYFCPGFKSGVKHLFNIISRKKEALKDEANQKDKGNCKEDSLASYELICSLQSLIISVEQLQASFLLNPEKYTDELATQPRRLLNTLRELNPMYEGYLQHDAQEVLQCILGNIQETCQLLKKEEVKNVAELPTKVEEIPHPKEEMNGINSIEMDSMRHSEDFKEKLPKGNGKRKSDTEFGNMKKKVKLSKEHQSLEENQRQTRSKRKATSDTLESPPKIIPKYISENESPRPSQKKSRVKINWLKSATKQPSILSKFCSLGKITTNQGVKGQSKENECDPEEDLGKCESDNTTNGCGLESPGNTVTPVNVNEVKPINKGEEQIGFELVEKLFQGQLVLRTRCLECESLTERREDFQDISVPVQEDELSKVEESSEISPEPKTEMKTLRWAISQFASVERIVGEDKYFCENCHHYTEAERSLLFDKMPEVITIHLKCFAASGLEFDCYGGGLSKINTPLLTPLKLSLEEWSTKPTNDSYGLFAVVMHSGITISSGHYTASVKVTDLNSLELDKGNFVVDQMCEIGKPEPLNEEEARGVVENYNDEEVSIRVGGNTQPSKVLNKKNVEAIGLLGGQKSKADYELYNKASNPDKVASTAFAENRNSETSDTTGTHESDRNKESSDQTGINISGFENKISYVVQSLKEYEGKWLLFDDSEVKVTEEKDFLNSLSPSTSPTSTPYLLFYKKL
Outline: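 Enzyme-free wells gave the negative control, while test wells held 1nM USP1/UAF1 preincubated with compound for 15 min at room temperature. Ub-Rho at 150nM final started the reaction, and fluorescence at 480/540 nm was recorded kinetically.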

[17] = measured here: cell count channel max response
[18] = measured here: lipid channel max response

O=C(c1cnccn1)N1CCC[C@@]2(CCN(c3ccccn3)C2)C1
26.9%: max response [9, 18]
inactive: Potency [1] > 11.4 µM | activity change, negative = inhibition [2] 7.84% | activity change, negative = inhibition [3] 0.825% | activity, negative = inhibition [4] 0.945% | Potency [5] > 46 µM | Potency [6] | Potency [7] | Potency [8] | activity change, negative = inhibition [9] 3.99% | outcome [10]
24.1%: max response [9, 17]

CC(=O)N1CCC2(CCCN(Cc3cc(C(F)(F)F)cc(C(F)(F)F)c3)C2)CC1
9.32%: max response [9, 18]
1.79%: max response [9, 17]
inactive: Potency [1] > 11.4 µM | activity change, negative = inhibition [2] 7.77% | activity change, negative = inhibition [3] 23.8% | activity, negative = inhibition [4] -2.82% | Potency [5] > 46 µM | Potency [6] | Potency [7] | Potency [8] | activity change, negative = inhibition [9] 4.05% | outcome [10]

O=C(c1cccc(F)c1)N1CCC[C@@]2(CCN(Cc3ccccc3)C2)C1
inactive: Potency [1] > 11.4 µM | activity change, negative = inhibition [2] -3.14% | activity change, negative = inhibition [3] -11.7% | activity, negative = inhibition [4] 9.35% | Potency [5] > 46 µM | Potency [6] | Potency [7] | activity change, negative = inhibition [9] -0.915% | outcome [10]
11.6%: max response [9, 17]
12%: max response [9, 18]

COCC(=O)N1CCC2(CC1)CN(c1ccncc1)C2
inactive: Potency [1] > 11.4 µM | activity change, negative = inhibition [2] -2.96% | activity change, negative = inhibition [3] 2.67% | activity, negative = inhibition [4] -1.5% | Potency [5] > 46 µM | Potency [6] | Potency [7] | activity change, negative = inhibition [9] 2.59% | outcome [10]
11.2%: max response [9, 18]
4.76%: max response [9, 17]

COc1ccc(C(=O)N2CCC3(CC2)CCN(c2ccccc2)CC3)cc1
9.05%: max response [9, 17]
17.4%: max response [9, 18]
inactive: Potency [1] > 11.4 µM | activity change, negative = inhibition [2] -11.8% | activity change, negative = inhibition [3] 1.53% | activity, negative = inhibition [4] -8.92% | Potency [5] > 46 µM | Potency [6] | Potency [7] | Potency [11] | activation [12] -13.6% | activity change, negative = inhibition [9] 4.37% | outcome [10]

COc1ccc(NC(=O)N2CC[C@@]3(CCCN(C(=O)c4ccncc4)C3)C2)cc1
0.213%: max response [9, 17]
7.4%: max response [9, 18]
inactive: Potency [1] > 11.4 µM | activity change, negative = inhibition [2] -25.1% | activity change, negative = inhibition [3] 16.8% | activity, negative = inhibition [4] 5.11% | Potency [5] > 46 µM | Potency [6] | Potency [7] | activity change, negative = inhibition [9] 2.47% | outcome [10]

O=C(c1cccc(F)c1)N1CCC[C@@]2(CCN(c3ncccn3)C2)C1
7.74%: max response [9, 17]
15.7%: max response [9, 18]
inactive: Potency [1] > 11.4 µM | activity change, negative = inhibition [2] -17.6% | activity change, negative = inhibition [3] 10.1% | activity, negative = inhibition [4] 1.15% | Potency [5] > 46 µM | Potency [6] | Potency [7] | activity change, negative = inhibition [9] 3.33% | outcome [10]

CS(=O)(=O)N1CCC2(CC1)CN(Cc1ccccc1)C2
inactive: Potency [1] > 11.4 µM | activity change, negative = inhibition [2] -4.28% | activity change, negative = inhibition [3] -8.71% | activity, negative = inhibition [4] -7.57% | Potency [5] > 46 µM | Potency [6] | Potency [7] | activity change, negative = inhibition [9] 3.83% | outcome [10]
6.73%: max response [9, 17]
15%: max response [9, 18]

COc1ccc(NC(=O)N2CC[C@@]3(CCCN(S(C)(=O)=O)C3)C2)cc1
15.1%: max response [9, 18]
8.24%: max response [9, 17]
inactive: Potency [1] > 11.4 µM | activity change, negative = inhibition [2] -12.7% | activity change, negative = inhibition [3] 4.27% | activity, negative = inhibition [4] -1.03% | Potency [5] > 46 µM | Potency [6] | Potency [7] | Potency [8] | activity change, negative = inhibition [9] 4.71% | outcome [10]

O=C(c1ccco1)N1CCC[C@@]2(CCN(c3ncccn3)C2)C1
inactive: Potency [1] > 11.4 µM | activity change, negative = inhibition [2] -6.68% | activity change, negative = inhibition [3] -7.21% | activity, negative = inhibition [4] -5.91% | Potency [5] > 46 µM | Potency [6] | Potency [7] | activity change, negative = inhibition [9] 3.43% | outcome [10]
23.3%: max response [9, 18]
17.7%: max response [9, 17]

O=C(c1cccc(F)c1)N1CCC2(CC1)CN(c1ncccn1)C2
3.53%: max response [9, 18]
inactive: Potency [1] > 11.4 µM | activity change, negative = inhibition [2] 1.82% | activity change, negative = inhibition [3] -6.5% | activity, negative = inhibition [4] -6.7% | Potency [5] > 46 µM | Potency [6] | Potency [7] | Potency [11] | activity change, negative = inhibition [9] 1.3% | outcome [10]
active: Potency [8] 25.1 µM
1.53%: max response [9, 17]

CS(=O)(=O)N1CCC2(CCN(c3ccccn3)CC2)CC1
5.01%: max response [9, 17]
inactive: Potency [1] > 11.4 µM | activity change, negative = inhibition [2] -5.04% | activity change, negative = inhibition [3] -12.8% | activity, negative = inhibition [4] -2.94% | Potency [5] > 46 µM | Potency [6] | Potency [7] | activity change, negative = inhibition [9] 6.49% | outcome [10]
13.9%: max response [9, 18]

CS(=O)(=O)N1CCC2(CCCN(c3cccc(-c4ccccc4)c3)C2)CC1
12.1%: max response [9, 17]
-3.01%: max response [9, 18]
inactive: Potency [1] > 11.4 µM | activity change, negative = inhibition [2] -13.4% | activity change, negative = inhibition [3] 0.269% | activity, negative = inhibition [4] -0.955% | Potency [5] > 46 µM | Potency [6] | Potency [7] | activation [12] -18.3% | activity change, negative = inhibition [9] -12% | outcome [10]

Cc1cccc(CNc2cc(-c3cccnc3)ncn2)c1
inactive: Potency [1] > 11.4 µM | activity change, negative = inhibition [2] -15.4% | activity change, negative = inhibition [3] -0.57% | Potency [13] > 46 µM | Potency [5] > 46 µM | Potency [6] | Potency [7] | Potency [14] | outcome [15] | activity change, negative = inhibition [9] -14.1% | Potency [16] | outcome [10]
-22.1%: max response [9, 18]
-10.4%: max response [9, 17]

From PubChem BioAssay (NCATS)
